Laboratory results reported in the supplement of paper PMC12669032.

Tests used:
Assay in all cases: growth AUC relative to DMSO control (median of replicates) (fraction); higher = more growth (less inhibition), active = hit call of the paper
Conditions in all cases: 20 µM; 24 h;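 active = AUC reduced over 20% with Padj below 0.05 in at least 2 of 3 replicates; inactive = otherwise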
[1] = tested on: Akkermansia muciniphila
Procedure, shortened: (§1)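 OD600 was recorded every hour for 24 h in anaerobic monocultures of gut bacteria kept at 37 °C in mGAM, seeded at OD600 0.05 and given 20 µM compound in 1% DMSO. The area under each growth curve was scaled to the plate median of solvent-only wells, or to row and column medians for the industrial chemical plate. Before this step, the minimum OD was set to 0. Reported values are medians of three biological replicates run on separate days.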

[2] = tested on: Bacteroides caccae
Procedure, shortened: as §1

[3] = tested on: Bacteroides clarus
Procedure, shortened: as §1

[4] = tested on: Bacteroides dorei
Procedure, shortened: as §1

[5] = tested on: Bacteroides stercoris
Procedure, shortened: as §1

[6] = tested on: Bacteroides thetaiotaomicron
Procedure, shortened: as §1

[7] = tested on: Bacteroides uniformis
Procedure, shortened: as §1

[8] = tested on: Bifidobacterium longum subsp. longum
Procedure, shortened: as §1

[9] = tested on: Clostridium difficile
Procedure, shortened: as §1

[10] = tested on: Collinsella aerofaciens
Procedure, shortened: as §1

Measured: growth AUC

CCc1ccc(C(c2ccc(CC)cc2)C(Cl)Cl)cc1
inactive: [1] 0.859 | [2] 0.912 | [3] 0.952 | [4] 1.02 | [5] 0.931 | [6] 0.977 | [7] 1.02 | [8] 0.972 | [9] 1.03 | [10] 0.901

CC(C)(NC(=O)NCc1ccccc1Cl)c1ccccc1
inactive: [1] 1.12 | [2] 1 | [3] 1.03 | [4] 0.925 | [5] 0.951 | [6] 1.02 | [7] 0.983 | [8] 1.08 | [9] 1.01 | [10] 0.96

CC(CNC(=S)[S-])NC(=S)[S-].[Zn+2] (mixture of isomers)
inactive: [1] 1.05 | [2] 0.937 | [3] 1.02 | [4] 1 | [5] 1.12 | [6] 1.01 | [7] 1.03 | [8] 0.975 | [9] 1 | [10] 0.999

N#Cc1ccc(CC(=NNC(=O)Nc2ccc(OC(F)(F)F)cc2)c2cccc(C(F)(F)F)c2)cc1 (mixture of isomers)
inactive: [1] 1 | [2] 1.03 | [3] 1.02 | [4] 1.03 | [5] 0.988 | [6] 1.02 | [7] 1.02 | [8] 0.999 | [9] 1.01 | [10] 1.03

COC(=O)Nc1ccc(Cl)c(Cl)c1
inactive: [1] 0.817 | [2] 0.99 | [3] 0.96 | [4] 0.969 | [5] 0.95 | [6] 0.966 | [7] 0.966 | [8] 0.84 | [9] 0.978 | [10] 1.02

N#Cc1c(N)nc(NC2CC2)nc1N
inactive: [1] 0.971 | [2] 1.03 | [3] 0.972 | [4] 1.02 | [5] 0.984 | [6] 1.01 | [7] 0.987 | [8] 0.899 | [9] 1.06 | [10] 1.05

CCCCOCCOC(=O)COc1nc(Cl)c(Cl)cc1Cl
inactive: [1] 1.02 | [2] 0.954 | [3] 0.956 | [4] 0.948 | [5] 0.995 | [6] 0.963 | [7] 0.928 | [8] 0.934 | [9] 0.979 | [10] 0.977

CCC/C(=N\OCC)C1=C(O)CC(C2CCCSC2)CC1=O (stereo not given)
inactive: [1] 1.22 | [2] 0.946 | [3] 1.01 | [4] 0.936 | [5] 0.999 | [6] 1.04 | [7] 0.974 | [8] 1.04 | [9] 1.01 | [10] 0.993

Br[C@@H]1CC[C@@H](Br)[C@@H](Br)CC[C@@H](Br)[C@@H](Br)CC[C@H]1Br
active: [3] 0.795 | [5] 0.573 | [8] 0.779 | [10] 0.796
inactive: [1] 1.01 | [2] 0.983 | [4] 0.924 | [6] 0.967 | [7] 0.928 | [9] 1.01

COc1cc(OC)nc(NC(=O)NS(=O)(=O)Nc2ccccc2C(=O)C2CC2)n1
inactive: [1] 0.985 | [2] 0.988 | [3] 0.943 | [4] 0.963 | [5] 0.983 | [6] 0.961 | [7] 0.915 | [8] 0.961 | [9] 1.01 | [10] 0.997

CN(C)C(=O)Nc1ccc(Cl)c(Cl)c1
inactive: [1] 0.951 | [2] 0.995 | [3] 0.975 | [4] 0.981 | [5] 1.08 | [6] 0.99 | [7] 0.954 | [8] 1.09 | [9] 0.965 | [10] 0.992

C=CCc1ccc(O)c(OC)c1
inactive: [1] 0.933 | [2] 0.993 | [3] 1.04 | [4] 1 | [5] 0.975 | [6] 0.967 | [7] 1.03 | [8] 1.01 | [9] 1.01 | [10] 0.973

C#CCOc1cc(-n2nc(C(C)(C)C)oc2=O)c(Cl)cc1Cl
active: [7] 0.799
inactive: [1] 1.14 | [2] 0.977 | [3] 0.986 | [4] 0.951 | [5] 0.879 | [6] 0.932 | [8] 1.05 | [9] 0.862 | [10] 0.917

CCCC(C)(C)C(=O)Nc1ccc(Cl)cc1
inactive: [1] 0.942 | [2] 1 | [3] 1.01 | [4] 1.02 | [5] 1.01 | [6] 0.946 | [7] 0.955 | [8] 0.98 | [9] 0.999 | [10] 1.02

CC(C)(c1cc(Br)c(O)c(Br)c1)c1cc(Br)c(O)c(Br)c1
inactive: [1] 0.904
active: [2] 0.0238 | [3] 0.0496 | [4] 0.675 | [5] 0.0125 | [6] 0.662 | [7] 0.297 | [8] 0.252 | [9] 0.0683 | [10] 0.0491

CCCCCCCC/C=C\CCCCCCCCCCCCC
inactive: [1] 0.969 | [2] 0.961 | [3] 0.982 | [4] 1.05 | [5] 0.986 | [6] 0.995 | [7] 0.997 | [8] 0.964 | [9] 1.05 | [10] 1.02

O=C1NCC[n+]2ccccc21.[Br-]
inactive: [1] 1.13 | [2] 0.985 | [3] 1.01 | [4] 0.761 | [5] 0.984 | [6] 0.972 | [7] 1.02 | [8] 0.972 | [9] 1.01 | [10] 0.97

CCCCOCCOCCOCc1cc2c(cc1CCC)OCO2
inactive: [1] 0.968 | [2] 0.968 | [3] 0.983 | [4] 1.01 | [5] 1.01 | [6] 0.96 | [7] 0.948 | [8] 1.03 | [9] 1.03 | [10] 0.98

NC(=O)c1nn(-c2c(Cl)cc(C(F)(F)F)cc2Cl)c(N)c1S(=O)C(F)(F)F (stereo not given)
inactive: [1] 0.886 | [2] 0.973 | [3] 0.953 | [4] 0.995 | [5] 0.965 | [6] 0.972 | [7] 0.977 | [8] 0.976 | [9] 1 | [10] 0.985

COc1nc(NC(=O)NS(=O)(=O)c2ccccc2C(F)(F)F)nc(C(F)(F)F)n1
inactive: [1] 1.06 | [2] 1.03 | [3] 0.979 | [4] 0.971 | [5] 1 | [6] 0.974 | [7] 1 | [8] 1.01 | [9] 0.987 | [10] 1.01

Cn1cc(C(=O)Nc2ccc(F)cc2-c2ccc(Cl)c(Cl)c2)c(C(F)F)n1
inactive: [1] 0.929 | [2] 0.901 | [3] 0.849 | [4] 0.949 | [5] 0.826 | [6] 0.872 | [7] 0.911 | [8] 0.991 | [9] 0.983 | [10] 0.991

CCOC(=O)[C@@H](C)Oc1ccc(Oc2nc3ccc(Cl)cc3o2)cc1
inactive: [1] 0.975 | [2] 0.971 | [3] 0.966 | [4] 0.983 | [5] 1.03 | [6] 1.01 | [7] 0.929 | [8] 1 | [9] 1.03 | [10] 1.02

CC(=O)Nc1cc(NS(=O)(=O)C(F)(F)F)c(C)cc1C
inactive: [1] 0.856 | [2] 1.04 | [3] 0.973 | [4] 1.02 | [5] 0.886 | [6] 1.01 | [7] 1.02 | [8] 0.92 | [9] 1.08 | [10] 1.06

COC(=O)C(C)Oc1ccc(Oc2ccc(C(F)(F)F)cn2)cc1 (stereo not given)
inactive: [1] 1.14 | [2] 0.979 | [3] 0.992 | [4] 0.948 | [5] 1.23 | [6] 0.965 | [7] 0.968 | [8] 1.02 | [9] 1.01 | [10] 0.979

CCOC(=O)c1ccc(O)cc1
inactive: [1] 1.17 | [2] 0.967 | [3] 1.01 | [4] 0.842 | [5] 0.993 | [6] 0.991 | [7] 1 | [8] 1.02 | [9] 1.01 | [10] 1

CCOC(=O)C(C)N(C(=O)c1ccccc1)c1ccc(Cl)c(Cl)c1 (stereo not given)
inactive: [1] 1.07 | [2] 0.975 | [3] 0.948 | [4] 0.963 | [5] 1.13 | [6] 0.922 | [7] 0.89 | [8] 0.945 | [9] 1.01 | [10] 1.02

CCOC(=O)/C(Cl)=C/c1cc(N2C(=O)C3=C(CCCC3)C2=O)ccc1Cl
inactive: [1] 0.947 | [2] 0.97 | [3] 0.934 | [4] 0.99 | [5] 0.834 | [6] 0.924 | [7] 0.937 | [8] 0.912 | [9] 1.03 | [10] 1.03

CCOC(=O)C(C)Oc1ccc(Oc2nc3ccc(Cl)cc3o2)cc1 (racemic)
inactive: [1] 1.1 | [2] 0.973 | [3] 0.96 | [4] 0.94 | [5] 0.898 | [6] 0.971 | [7] 0.981 | [8] 0.989 | [9] 1.01 | [10] 0.947

C/C=C/C=C/CCCCCCCO
inactive: [1] 0.879 | [2] 1.03 | [3] 0.982 | [4] 1.02 | [5] 1.07 | [6] 0.969 | [7] 1 | [8] 1.01 | [9] 0.984 | [10] 1.02
